Test results from PubChem BioAssay (NCATS).
The source made the active and inactive calls. Calls follow the shape of the dose curve; as a rule, active = well fitted activation curve with a large enough effect; inconclusive = small, poorly fitted or top-dose-only effect; inactive = flat fitted curve, though single readings scatter.

Test: Cellular Toxicity (caspase-3) SHSY5Y (AID 657)
Settings: SH-SY5Y caspase-3 activation, DMSO zero, 10 µM staurosporine = 100%; series mostly up to 91.7 µM
Excerpt: NIH Chemical Genomics Center [NCGC]
NIH Molecular Libraries Screening Centers Network [MLSCN]
National Institutes of Environmental Health Sciences [NIEHS]
National Toxicology Program [NTP]
We have developed a 1536-well cell-based assay for quantitative high throughput screening (qHTS) against a number of cell lines to determine in vitro caspase 3/7 activity of small molecules. This particular assay uses the SH-SY5Y cell line which is derived from human neuroblastoma.
NCGC Assay Protocol Summary:
The Caspase-Glo 3/7 assay (Promega) is a homogeneous method to measure caspase-3 and caspase-7 activities in cultured cells. The quantitation of caspase 3/7 activity is based on the cleavage of a peptide-aminoluciferin substrate. After caspase cleaves the substrate the free aminoluciferin is liberated and serves as the substrate of luciferase, which generates the light. The luminescent signal is proportional to the amount of caspase 3/7 activity present.
Using the Caspase-Glo 3/7 assay, the amount of caspase 3/7 activity was measured in the SH-SY5Y cell line with complete culture medium following compound treatment for 16 hours. The assay was performed in opaque white 1536-well plates. In the screen, staurosporine and doxorubicin were used as positive controls. Library compounds were measured for their ability to cause the activation of caspase 3/7 in the cell line, as reflected by an increase in luminescence signal, in a concentration-dependent manner. Data were normalized to the controls for basal activity (DMSO only) and 100% stimulation (10 uM staurosporine). AC50 values were determined from concentration-response data modeled with the standard Hill equation.
qHTS protocol for caspase 3/7 assay in SH-SY5Y cells
[Step] [Parameter] [Value] [Description]
1. Reagent; 5 uL; 1500 SH-SY5Y cells/well
2. Time; 5 hr; 37 °C incubation
4. Controls; 23 nL; doxorubicin 7 pM to 100 uM & staurosporine 1.4 pM to 20 uM
5. Time; 16 hr; 37 °C incubation
6. Reagent; 5 uL; Caspase-Glo 3/7 reagent
7. Time; 1 hr; Room Temperature
8. Detection; Luminescence; Viewlux plate reader
Keywords: caspase 3/7, apoptosis, SH-SY5Y cell line, luminescence, NTPHTS, NTPHTS_NCGC, NIEHS, EPA, DSSTox, MLSMR, MLSCN, NIH Roadmap, qHTS, NCGC

| SMILES | outcome |
| --- | --- |
| C[C@H]1CC[C@@H]2[C@@H](C)[C@H]3[C@H](C[C@H]4[C@@H]5CC=C6CC(O[C@@H]7O[C@H](CO)[C@H](O)[C@H](O[C@@H]8O[C@H](CO)[C@@H](O)[C@H](O)[C@H]8O)[C@H]7O[C@H]7O[C@@H](C)[C@H](O)[C@@H](O)[C@H]7O)CC[C@]6(C)[C@H]5CC[C@]34C)N2C1 (stereo not given in full) | inactive |
| O=CC=O | inactive |
| O=[N+]([O-])c1ccccc1 | inactive |
| ClCC1CO1 (stereo not given) | inactive |
| ClC(Cl)(Cl)Cl | inactive |
| COc1ccc2c(c1OC)C(=O)OC2C1c2cc3c(cc2CCN1C)OCO3 (stereo not given) | inactive |
| C=CCN=C=S | inactive |
| COC1=CC(=O)O[C@@H](/C=C/c2ccccc2)C1 | inactive |
| CC(C)CCON=O | inactive |
| CC(C)Nc1ccc(Nc2ccccc2)cc1 | inactive |
| O=Cc1ccco1 | inactive |
| [O]=[Cd] | inactive |
| S=C=S | inactive |
| CCOC(=O)c1ccccc1C(=O)OCC | inactive |
| O=C1C=CC(=O)C=C1 | inactive |
| [Cl-].[Cl-].[Hg+2] | inactive |
| O=C1C2CC=CCC2C(=O)N1SC(Cl)(Cl)Cl (stereo not given) | inactive |
| CCCCCCCCOC(=O)c1ccccc1C(=O)OCCCCCCCC | inactive |
| C[C@]12CCC(=O)C[C@@H]1CC[C@@H]1[C@@H]2CC[C@]2(C)[C@@H](O)CC[C@@H]12 | inactive |
| C[C@H]1CCC[C@H](O)CCCCCc2cc(O)cc(O)c2C(=O)O1 | inactive |
| O=C1CCO1 | inactive |
| Clc1ccccc1Cl | inactive |
| O=C(O)C(Cl)(Cl)Cl | inactive |
| Oc1cc(Cl)c(Cl)cc1Cl | inactive |
| CC(C)(C)c1cc(O)ccc1O | inactive |
| O=[N+]([O-])c1ccc(F)c([N+](=O)[O-])c1 | inactive |
| ClC=C(Cl)Cl | inactive |
| O=C/C=C/c1ccccc1 | inactive |
| CCCCCl | inactive |
| NNC(N)=O | inactive |
